The results in this text go back to PubChem BioAssay (NCI).

Compounds without any hit were thinned out: in the full panel of roughly 83,000, 20% have a hit.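 Compound tested at a single concentration for 48 hours in 96-well plates; a percent growth value below 10 was scored as active.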 Calls of active or inactive are those of the source.

Common to all, as to assay: NCI-60 one-dose screen, 48 h (100 = growth as untreated, 0 = no growth, -100 = all killed)
Experiment [1] deals with HOP-62 NSCLC. The note with it: 10 µM unless noted.
Experiment [2] relates to A549/ATCC NSCLC. The conditions noted are these: 10 µM unless noted.
The subject of experiment [3] is DU-145 prostate. The conditions noted are these: 10 µM unless noted.
For experiment [4], the system named is MALME-3M melanoma. The note with it: 10 µM unless noted.
In experiment [5] the test system is RXF 393 renal. The note with it: 10 µM unless noted.
Experiment [6] deals with SF-295 CNS. The note with it: 10 µM unless noted.
Experiment [7] concerns UACC-257 melanoma. The conditions noted are these: 10 µM unless noted.
Experiment [8] has as its system SNB-19 CNS. The note with it: 10 µM unless noted.
Experiment [9] deals with LOX IMVI melanoma. The conditions noted are these: 10 µM unless noted.
The test system of experiment [10] is SK-MEL-2 melanoma. The conditions noted are these: 10 µM unless noted.
Experiment [11] concerns SN12C renal. The conditions noted are these: 10 µM unless noted.
In experiment [12] the test system is A498 renal. The conditions noted are these: 10 µM unless noted.
The subject of experiment [13] is MOLT-4 leukemia. The note with it: 10 µM.
Experiment [14] deals with OVCAR-8 ovarian. The conditions noted are these: 10 µM unless noted.
The test system of experiment [15] is OVCAR-4 ovarian. The conditions noted are these: 10 µM unless noted.
The test system of experiment [16] is BT-549 breast. The note with it: 10 µM.
Experiment [17] has as its system HCC-2998 colon. The conditions noted are these: 10 µM unless noted.
Experiment [18] concerns SNB-75 CNS. The note with it: 10 µM unless noted.
For experiment [19], the system named is SK-MEL-28 melanoma. The conditions noted are these: 10 µM unless noted.
In experiment [20] the test system is SK-OV-3 ovarian. The note with it: 10 µM unless noted.

As to `Cc1nnc([S-])s1.[Au+].c1ccc([PH+](c2ccccc2)c2ccccc2)cc1`, the growth was 28.2% (inactive) in experiment [1]; 74.6% (inactive) in experiment [2]; 18.6% (inactive) in [3]; -61.6% (active) in experiment [4]; -84.6% (active) in [5]; 75% (inactive) in [6]. The growth was -12.4% (active) in experiment [7]; 19.2% (inactive) in [8]; -60.6% (active) in [9]; -12.2% (active) in experiment [10]; 6.71% (active) in experiment [11]; 25.1% (inactive) in experiment [12]. Besides, the growth in experiment [13] is -9.08% (active); in experiment [14], 15.9% (inactive); in experiment [15] it was 36.2% (inactive); in experiment [16] it was 33.9% (inactive); in [17] it was 37% (inactive).

`C[C@@H]1O[C@@H](O[C@H]2CC[C@@]3(C)[C@H](CCC4[C@@H]3C(O)C[C@]3(C)[C@@H](c5ccc(=O)oc5)CC[C@]43O)C2)[C@H](O)[C@H](O)[C@H]1O` (stereo not given in full): the growth in experiment [1] was -100% (active); in experiment [2], -83.6% (active); in [3] it was -70.1% (active); in experiment [4] it was -45.9% (active); in [5] it was -52.3% (active); in [6], -71.5% (active). The growth in experiment [7] was -99.7% (active); in experiment [18], -88.3% (active); in experiment [8], -91.1% (active); in [9] it was -55.8% (active); in [19], -96.1% (active); in experiment [10] it was -81% (active). Besides, the growth was -25.3% (active) in experiment [11]; -27.9% (active) in experiment [12]; -92.9% (active) in experiment [15]; -95.6% (active) in experiment [20]; -89.9% (active) in [16]; -73.6% (active) in experiment [17].

Consider `CCOC(=O)C1(c2ccccc2)CCN(CC(=O)c2ccc(NC(C)=O)cc2)CC1`, for which the growth in experiment [1] was 99.9% (inactive); in [2], 95% (inactive); in experiment [3] it was 123% (inactive); in experiment [5], 124% (inactive); in [6] it was 110% (inactive); in [7], 104% (inactive). Further, the growth in [18] was 114% (inactive); in experiment [8], 102% (inactive); in experiment [9] it was 88.8% (inactive); in [19], 124% (inactive); in [10] it was 89.2% (inactive); in [11], 93.2% (inactive). Besides, the growth in experiment [12] was 94.5% (inactive); in experiment [13], 102% (inactive); in experiment [14] it was 110% (inactive); in experiment [15], 122% (inactive); in experiment [20], 101% (inactive); in [16], 97% (inactive).

On to `COc1cc(NCCCCCN=C(N)N)c2ncccc2c1`, for which the growth in experiment [1] is 45.7% (inactive); in experiment [2] it was 90.7% (inactive); in [3], 103% (inactive); in [4], 19.6% (inactive); in experiment [6], 61.1% (inactive); in [7] it was 79.7% (inactive). Moreover, the growth in experiment [18] was 47% (inactive); in experiment [8], 37.5% (inactive); in experiment [9] it was 66.4% (inactive); in experiment [10], 43.3% (inactive); in experiment [11], 7.58% (active); in experiment [12] it was 89.6% (inactive). The growth in [13] was 4.38% (active); in experiment [14], 32.6% (inactive); in experiment [15], -12.1% (active); in [20], 94.9% (inactive); in [16] it was 38.7% (inactive); in experiment [17], 55.9% (inactive).

In the case of `CC12CC[C@H](O)C=C1/C(=N/O)CC1C2CCC2(C)C1CC[C@@H]2O` (stereo not given in full), the growth in [1] is 96.4% (inactive); in experiment [2], 103% (inactive); in experiment [4], 80.3% (inactive); in [5] it was 104% (inactive); in [7], 111% (inactive); in experiment [18], 79.2% (inactive). The growth in experiment [8] was 104% (inactive); in experiment [9], 94.3% (inactive); in experiment [10], 99.2% (inactive); in [11], 104% (inactive); in experiment [14] it was 107% (inactive); in experiment [20] it was 95% (inactive). Moreover, the growth in [16] was 85% (inactive); in experiment [17] it was 99.3% (inactive).

Regarding `CC(=O)[O][Hg][c]1nc2c(c(=O)n(C)c(=O)n2C)n1C`, the growth in experiment [1] is 120% (inactive); in experiment [2] it was 102% (inactive); in experiment [3], 107% (inactive); in experiment [4] it was 49.8% (inactive); in [5] it was 97.6% (inactive); in experiment [6], 98.9% (inactive). For the same compound, the growth in experiment [7] was 98% (inactive); in experiment [18] it was 77.8% (inactive); in experiment [8] it was 98.2% (inactive); in experiment [9] it was -28.5% (active); in experiment [19], 90.1% (inactive); in experiment [10] it was 98.6% (inactive). The growth is 104% (inactive) in experiment [11]; 125% (inactive) in [12]; 100% (inactive) in experiment [13]; 95.2% (inactive) in experiment [14]; 95.1% (inactive) in experiment [15]; 115% (inactive) in [20]. In addition, the growth was 111% (inactive) in experiment [16] and 131% (inactive) in experiment [17].
